A selection: hits, their analogues and other compounds. The true share with any hit is near 4.1%.
Cav32 inh: human Cav3.2 channel inhibition, primary screen; O95180; Cav3.2-expressing cells, Fluo-4 calcium fluorescence FDSS; active compounds read low; B-score at 10 µM; actives 4% (n = 100,000); AID 449739;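 active means single-dose well whose peak fluorescence ratio is a statistical outlier from its plate by either plate-standardised score or position-corrected B-score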
MRP1 act: activates MRP-1 | H69AR cells + doxorubicin, viability rescue, CellTiter-Glo | viability increase, % at 10 µM | actives 0.61% (n = 140,000) | AID 799;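 active means viability gain under doxorubicin at or above a set limit, the compound median plus 3 SD, cut at about 4.7% in these data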;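 further: MRP-1 overexpressing cells given doxorubicin 25 µM after compound pretreatment; 18-22 h compound pretreatment then 72 h with doxorubicin before readout; 0% = doxorubicin-only wells and 100% = vehicle-treated cells without doxorubicin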
PTK2B oligo ant: blocks oligomerization of human Pyk2 in cells | Q14289 | Q293 cells, Pyk2 FERM NanoBiT luminescence; active compounds read low | z-score (the deposit names both 25 µM and 10 µM) | actives 0.83% (n = 99,000);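 active means Z-score of -3 or lower, scaled per plate to the spread of control and sample wells; inactive means z-score above -3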;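 further: negative z-score means lost luminescence so less FERM oligomerization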
CD11b adhes inh: CD11b/CD18-fibrinogen binding inhibition; K562 CD11b/CD18 adhesion to fibrinogen, ATPlite luminescence; Mn2+ added to activate the integrin; inhibition, % at 10 µM; actives 0.54% (n = 93,000); AID 1497;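 active means primary inhibition of 50% or more at 10 µM, then 40% or more on retest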
Target sequence (P05107 whole entry, looked up, other chains not shown): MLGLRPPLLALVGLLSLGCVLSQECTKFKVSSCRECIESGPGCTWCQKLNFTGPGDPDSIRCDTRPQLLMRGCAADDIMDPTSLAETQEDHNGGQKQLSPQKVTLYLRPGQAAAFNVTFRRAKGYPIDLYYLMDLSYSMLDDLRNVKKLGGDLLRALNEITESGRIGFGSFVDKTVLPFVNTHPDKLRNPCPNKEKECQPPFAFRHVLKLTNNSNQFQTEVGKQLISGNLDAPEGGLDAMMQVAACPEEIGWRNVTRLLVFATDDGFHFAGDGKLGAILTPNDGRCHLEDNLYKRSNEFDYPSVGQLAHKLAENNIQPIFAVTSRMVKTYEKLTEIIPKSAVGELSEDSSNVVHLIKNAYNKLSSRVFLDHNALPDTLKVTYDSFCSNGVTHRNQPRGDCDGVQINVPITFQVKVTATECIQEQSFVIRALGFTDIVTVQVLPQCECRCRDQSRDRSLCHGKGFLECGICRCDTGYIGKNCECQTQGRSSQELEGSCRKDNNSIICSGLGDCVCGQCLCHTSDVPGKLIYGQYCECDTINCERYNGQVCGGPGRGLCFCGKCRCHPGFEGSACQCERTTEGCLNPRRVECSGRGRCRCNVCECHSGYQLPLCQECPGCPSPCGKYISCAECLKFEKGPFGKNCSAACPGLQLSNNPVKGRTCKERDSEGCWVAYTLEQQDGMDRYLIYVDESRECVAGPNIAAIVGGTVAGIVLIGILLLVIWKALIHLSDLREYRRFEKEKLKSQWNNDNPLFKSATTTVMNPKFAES
Mac1 fbg enh: enhancers of human CD11b/CD18 binding to fibrinogen; actives 0.07% (n = 93,000); P05107+P11215; K562 CD11b/CD18 adhesion to fibrinogen, ATPlite luminescence; activation, % at 10 µM;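 active means 10 µM primary screen giving 50% or more activity, confirmed by 40% or more on retest at that dose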
MRP reversal: reverses drug resistance mediated by MRP; H69AR cells + 2 uM doxorubicin, CellTiter-Glo, 72 h; differential viability (reversal), % at 10 µM; actives 0.04% (n = 85,000); AID 602;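 active means viability drop by adding the cancer drug above about 55%, with treated viability meeting a 40% cutoff, limit read from the data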;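 further: viability without doxorubicin minus viability with 2 µM doxorubicin for each compound; larger differential means the compound sensitizes cells more to doxorubicin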
An asterisk follows results filed as active; x = no result given; ! = repeats disagree.

SMILES | Cav32 inh | MRP1 act | PTK2B oligo ant | CD11b adhes inh | Mac1 fbg enh | MRP reversal
Cc1cccc2cc(C#N)c(SCC(=O)N3CC(=O)Nc4ccccc43)nc12 | -1.43 | -4.6 | -3.08* | x | x | x
Cc1c(C(=O)NCCc2ccc3c(c2)OCCO3)oc2ccccc12 | -6.98* | 0.2 | -0.04 | 8.6 | -5.0 | x
CCCNC(=O)c1ccccc1NC(=O)COc1ccc(OC)cc1 | 0.0998 | -1.3 | 0.53 | -5.7 | -0.1 | -1.6
O=C(Nc1ccc2c(c1)OCCO2)c1cc2sccc2n1Cc1ccccc1 | -5.58* | -0.9 | -3.77* | x | x | 5.9
COc1cccc(C2CC(c3cccc(Br)c3)n3ncnc3N2)c1 (stereo unspecified) | -0.144 | -1.0 | x | -1.4 | 1.8 | -16.4
Cc1cnc(C(=O)OCC(=O)Nc2oc(-c3ccccc3)c(-c3ccccc3)c2C#N)cn1 | -2.27 | -4.6 | -1.84 | 13.6 | 4.8 | -17.6
O=C(NC1CCCCC1)[C@H](O)[C@@H](O)C(=O)NC1CCCCC1 | 0.0213 | 0.3 | -0.89 | -4.0 | -4.7 | -3.8
O=C(/C=C/c1cccs1)Nc1ccc(N2CCOCC2)c(S(=O)(=O)Nc2ccccc2Cl)c1 | x | -2.0 | x | x | x | x
O=C(NC(c1ccccc1)c1c(O)ccc2ccccc12)c1ccccc1Cl (stereo unspecified) | 0.334 | -1.0 | -3.33* | x | x | x
CN=C1S/C(=C\c2cc(C)n(-c3ccccc3F)c2C)C(=O)N1C | -2.06 | 5.9* | -1.32 | 97.3 | -15.5 | x
O=C1CN(C(=O)COC(=O)c2cccc(S(=O)(=O)NCc3ccccc3)c2)c2ccccc2N1 | -5.98* | -1.8 | -0.76 | 0.9 | -3.0 | 2.5
CCOC(=O)c1cnc2ccc(C)cc2c1Sc1ccccc1C(=O)OC | x | -6.9 | -4.34* | -5.1 | 4.2 | x
CCOC(=O)c1c(-c2cccc(C)c2)csc1NC(=O)C1CC=CCC1C(=O)O (stereo unspecified) | -8.85* | -0.6 | 0.25 | 17.6 | -2.3 | x
O=C(Nc1ccc(Cl)cc1)OCc1ccccn1 | -1.2 | -3.7 | -0.86 | x | x | 7.5
CCCCCOC(=O)Cn1c(=O)oc2ccccc21 | 0.435 | 1.5 | x | -6.3 | -3.7 | -19.9
COc1ccccc1N(CC(=O)Nc1ccc(F)c(F)c1)S(C)(=O)=O | 0.0857 | -0.2 | -0.58 | 6.0 | 1.8 | -3.4
Cc1cccc(NC(=O)c2cc(NC(=O)C3CCCCC3C(=O)O)ccc2N2CCCCC2)c1 (stereo unspecified) | -4.03* | -4.6 | -1.69 | x | x | -16.5
Cc1ccccc1-n1c(SCc2c(C)noc2C)nnc1-c1c[nH]c2ccccc12 | 0.0227 | -1.7 | -3.45* | -6.1 | -2.6 | 7.4
COc1ccc(CCN2CC34C=CC(O3)C(C(=O)NCc3ccccc3Cl)C4C2=O)cc1OC (stereo unspecified) | 0.814 | -1.7 | 2.19 | -4.4 | -4.6 | 8.6
Cc1csc(SCC(=O)c2ccc(S(=O)(=O)N3CCOCC3)cc2)n1 | 0.467 | -1.0 | 0.86 | 0.4 | 0.6 | 1.6
Cc1ccc(S(=O)(=O)N(C)c2ccc(OCC(=O)Nc3nc(-c4ccccc4)cs3)cc2)cc1 | x | -2.0 | x | x | x | x
CCOc1ccccc1N1CCN(c2nc3ccccc3nc2C(C#N)C(=O)OC)CC1 (stereo unspecified) | -7.62* | -0.6 | -0.94 | x | x | x
Cc1ccc(NCc2nnc(SCc3ccc(C#N)cc3)n2Cc2ccco2)c(C)c1 | -6.45* | -0.3 | 0.26 | -1.9 | 3.3 | -5.6
CNc1ccc(C(O)(C(F)(F)F)C(F)(F)F)cc1C(O)(C(F)(F)F)C(F)(F)F | -7.08* | 2.2 | -2.87 | 19.1 | -0.6 | -23.9
Cc1coc(C)c1C(=O)CC1(O)C(=O)N(Cc2ccccc2)c2ccccc21 (stereo unspecified) | -4.61* | -1.6 | 0.24 | 6.3 | 3.0 | 2.1
SMILES | Cav32 inh | MRP1 act | PTK2B oligo ant | CD11b adhes inh | Mac1 fbg enh | MRP reversal
Cc1ccc(S(=O)(=O)Nc2nc3ccc(S(C)(=O)=O)cc3s2)cc1 | 0.398 | -1.0 | 0.37 | 0.7 | -4.9 | -0.6
Cn1nc(-c2ccccc2)c2nc3ccccc3nc21 | -0.648 | -4.4 | -1.63 | -1.8 | 0.3 | -8.4
Cc1c2cnn(-c3ccccc3)c(=O)c2c(C)n1CCCC(=O)N1CCN(c2ncccn2)CC1 | 5.47* | -3.0 | 0.58 | -12.4 | -2.2 | x
COc1ccc(CNC(=O)c2csc(Cc3ccccc3)n2)cc1 | x | -0.1 | -1.98 | -4.2 | -0.2 | x
CC(Oc1ccc(-c2ccccc2)c(F)c1)c1ccn(S(=O)(=O)c2ccc(Cl)cc2)n1 (stereo unspecified) | -5.1* | 2.6 | -0.22 | x | x | x
COc1ccc(C(=O)Nc2ccc(S(=O)(=O)N3CCc4ccccc43)cc2)cc1 | -3.64 | -4.8 | -3.15* | x | x | -22.7
CCOc1cc(/C=C2\SC(=Nc3ccccc3)N(c3ccccc3)C2=O)ccc1OCC(=O)O | x | 5.9* | x | x | x | x
COC(=O)C1C(=O)C2=C(CC1C)NC(C)=C(C(=O)OCc1ccc(OC)cc1)C2c1ccc(C)o1 (stereo unspecified) | -2.62 | -0.6 | 1.75 | 6.1 | 6.1 | 1.0
Cc1ccc2c(CN3C(=O)NC4(CCCCC4)C3=O)cc(=O)oc2c1C | -3.05 | -2.0 | -0.4 | -13.5 | 0.8 | 4.4
CCCCCC(=O)NN=C1CCN(Cc2ccccc2)CC1 | x | -2.5 | x | x | x | x
Cc1cc(C)nc(SCc2nnc(SCc3ccccc3Cl)o2)n1 | -6.17* | -0.7 | -1.84 | -5.5 | -0.5 | 13.5
O=C(Nc1ncc(S(=O)(=O)c2ccc([N+](=O)[O-])cc2)s1)c1ccc2ccccc2c1 | x | -3.7 | x | x | x | x
CC1CC(C(F)(F)F)n2ncc(C(=O)O)c2N1 (stereo unspecified) | 0.111 | -0.5 | 0.92 | -15.4 | -8.8 | x
O=C1c2[nH]nc(-c3ccccc3O)c2C(c2cccc(Cl)c2)N1Cc1ccco1 (stereo unspecified) | -4.34* | -2.5 | -2.79 | 64.1 | -5.4 | 0.0
CCC(C)(C)n1nnnc1C(c1ccncc1)N1CCC(Cc2ccccc2)CC1 (stereo unspecified) | -3.7* | -2.1 | -3.14* | -0.7 | -3.7 | 7.2
C=CCSC1=C(C#N)C(c2ccc(C(C)C)cc2)CC(=O)N1 (stereo unspecified) | -3.48* | -0.1 | x | 2.6 | 1.0 | 8.7
O=C1Nc2ccccc2C12Nc1ccccc1-c1nc3ccccc3n12 (stereo unspecified) | -4.8* | -4.6 | -2.7 | x | x | 10.7
COc1ccccc1-c1c(C(F)(F)F)oc2cc(OC(=O)c3ccccc3[N+](=O)[O-])ccc2c1=O | -0.471 | -2.9 | -0.71 | 0.3 | 6.3 | x
COC(=O)C1=C(C(=O)OC)[C@@H]2N(Cc3ccccc3)c3ccccc3[C@@]23C[C@@H](C(=O)OC)N(C(=O)c2cc(C)oc2C)C3=N1 | -3.01* | x | x | x | x | x
COc1ccc(OC)c(NC(=O)CSc2nnc(Cc3cccn3C)n2-c2ccc(F)cc2)c1 | -2.49 | -3.9 | x | 5.5 | 3.2 | -8.5
Cc1nn(C2CCCCC2)c(N)c1-c1ccccc1 | -3.37* | 0.8 | -0.26 | -8.0 | -1.6 | 27.9
CC(C)CNC(=O)c1ccc(COc2ccc(Cl)cc2Cl)o1 | -4.51* | -3.0 | -0.14 | 5.4 | -1.1 | 4.3
Cc1noc(C)c1S(=O)(=O)Nc1ccc(C(=O)NCCc2ccccc2)cc1 | 0.419 | -3.6 | 0.1 | 0.0 | -4.4 | x
O=C(COc1ccccc1Cl)Nc1cc(Cl)ccc1Oc1ccccc1 | -1.57 | -3.2 | -1.93 | -5.3 | 7.3 | x
CCN1CCN(C(c2ccccc2)c2nnnn2Cc2ccccc2)CC1 (stereo unspecified) | 1.7 | -5.0 | -0.2 | x | x | 19.4
O=C(O)CSc1ncn[nH]1 | 0.514 | -1.1 | 0.47 | 5.0 | -0.5 | -15.4
Cc1cc(NC(=O)C2CC(c3ccc(F)cc3)=NO2)n(-c2ccccc2)n1 (stereo unspecified) | 0.554 | 1.2 | x | -5.3 | 0.0 | 12.0
CCn1c(O)c(C(C#N)=C2N=c3ccccc3=N2)c2ccccc21 | -0.0949 | -2.0 | -0.09 | -2.0 | 0.8 | x

Bioassay records from PubChem BioAssay.
